According to PubChem BioAssay (NCI):
The panel holds about 83,000 compounds, 20% with a hit somewhere; the sample as a whole holds those more often.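 For each line, cells grew in 96-well plates with the test compound present at a single concentration for 48 hours.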 A number with no mark means an inactive call. Calls of active or inactive are those of the source. How the source made its calls: active means growth percent below 10; inactive means the rest.

Columns and labels:
Test in all cases: NCI-60 one-dose screen, 48 h (100 = growth as untreated, 0 = no growth, -100 = all killed)
Conditions in all cases: 10 µM unless noted
NCI-H23 lung = system: NCI-H23 lung
NCI-H226 lung = system: NCI-H226 lung
NCI-H322M lung = system: NCI-H322M lung
HOP-62 NSCLC = system: HOP-62 NSCLC
NCI-H460 lung = system: NCI-H460 lung
HOP-92 NSCLC = system: HOP-92 NSCLC
NCI-H522 lung = system: NCI-H522 lung
A549/ATCC NSCLC = system: A549/ATCC NSCLC
786-0 renal = system: 786-0 renal
COLO 205 colon = system: COLO 205 colon

| SMILES | growth (NCI-H23 lung) | growth (NCI-H226 lung) | growth (NCI-H322M lung) | growth (HOP-62 NSCLC) | growth (NCI-H460 lung) | growth (HOP-92 NSCLC) | growth (NCI-H522 lung) | growth (A549/ATCC NSCLC) | growth (786-0 renal) | growth (COLO 205 colon) |
| --- | --- | --- | --- | --- | --- | --- | --- | --- | --- | --- |
| COc1ccc(-c2nc3cc(C(=O)NCc4ccccc4)ccc3n2C2CCCCC2)cc1 | 99.6% | 102% | 81% | 90.1% | 72.2% | 92.8% | 76.8% | 74% | 70.8% | 64.7% |
| CSc1nc2ccccc2cc1/C=[N+](\[O-])c1ccccc1 | 70% | 73.9% | 85.7% | 67.9% | 92.1% | 53.2% | 82.4% | 97.6% | 74.6% | 103% |
| NC(=O)C(=O)c1ccccc1NC=O | 92.1% | 97.3% | 95.3% | 86.9% | 103% | 83.2% | 88.9% | 99.7% | 110% | 118% |
| O=S(=O)(NCCCNc1nccc(-c2c(-c3ccc(F)c(O)c3)nc3occn23)n1)c1ccc(Cl)cc1 | 70.7% | 103% | 85.3% | 88.3% | 62.3% | 68.8% | 63.1% | 72.4% | 106% | 42.9% |
| c1ccc([P+](c2ccccc2)(c2ccccc2)c2ccc3c4ccc([P+](c5ccccc5)(c5ccccc5)c5ccccc5)c5cccc(c6cccc2c63)c54)cc1 | 8.37% (active) | 15.7% | 17.8% | 14.1% | 4.26% (active) | 9.54% (active) | 6.86% (active) | 11% | 40.7% | 1.4% (active) |
| COc1ccc(C2CC(c3ccc(Nc4nc(Nc5ccccc5)nc(Nc5ccccc5)n4)cc3)=NN2C(C)=O)cc1 (stereo not given) | 97.4% | 98.1% | 107% | 95.2% | 116% | 78% | 88.7% | 88.1% | 88.5% | 111% |
| N#CC1=C(N)Oc2c(c(=O)[nH]c3ccc(Cl)cc23)C12C(=O)c1ccccc1C2=O | 93.4% | 88.2% | 93% | 88.2% | 92.5% | 98.6% | 105% | 93.6% | 96.4% | 110% |
| N#CC(C#N)N=Nc1ccc(Br)cc1 | 24.6% | 79% | 100% | 80.1% | 95.8% | -34.1% (active) | 7.59% (active) | 83.5% | 35.4% | -28.7% (active) |
| O=S(=O)(NCCCNc1nccc(-c2c(-c3ccc(F)c(O)c3)nc3sccn23)n1)c1ccccc1 | 58.3% | 97.7% | 87.7% | 89.1% | 62.2% | 55.4% | 52.1% | 63.8% | 87.2% | 30.4% |
| COC(=O)C1Cc2ccccc2CN1C(=O)c1ccc2c(c1)Cc1ccccc1-2 (stereo not given) | 35.9% [50 µM] | 45.3% [50 µM] | 68.2% [50 µM] | 76.6% [50 µM] | 34.4% [50 µM] | 48.5% [50 µM] | 18.5% [50 µM] | 27.3% [50 µM] | 54% [50 µM] | 32.2% [50 µM] |
| Cc1[nH]c(C(=O)Nc2ccc(C(=O)N3CCN(c4cc5c(cc4F)c(=O)c(C(=O)O)cn5C4CC4)CC3)cc2OC(C)C)c(Cl)c1Cl | 78.4% | 96.5% | 90.3% | 97.8% | 8.48% (active) | 46.5% | 82.1% | 38.4% | 79.8% | 114% |
| COc1ccc(Nc2ncc(Br)c(NCCCNC(=O)c3cccs3)n2)cc1 | 39.2% | 33.1% | 56.5% | 22.6% | 25.1% | 30% | 61.3% | 42.9% | 34.3% | 33.2% |
| COc1ccc(/C=N/C2=C(C#N)C(c3ccccc3)c3ccc4ccccc4c3O2)cc1 (stereo not given) | 29.9% | 51.5% | 43.7% | 22% | 8.64% (active) | 41.4% | -7.09% (active) | 16.8% | 24.4% | -26.3% (active) |
| Cc1ccc(NC(=O)Cn2cc(CN3CCN(c4ccnc5cc(Cl)ccc45)CC3)nn2)cc1 | 90% | 84.9% | 97.7% | 70.3% | 92.2% | 52.6% | 87.3% | 93.4% | 96% | 98.8% |
| Fc1cccc(Oc2ccc(Nc3ncnc4ccc(OCCCN5CCOCC5)cc34)cc2Cl)c1 | 73.5% | 88.1% | 37.7% | 82.5% | 42.5% | 54.3% | 43.8% | 48.3% | 51.9% | 79.4% |
| CCOC(=O)Cc1cnc(N/N=C(\C)c2cc3ccccc3o2)s1 | 86.5% | 80.5% | 93.6% | 68% | 94.4% | 86.9% | 42% | 91.5% | 97.3% | 108% |
| Cc1cc(C)c2c(c1)N(C)c1ncnc(-n3cnc4cc(C)ccc43)c1CC2C (stereo not given) | 37.9% | 49.9% | 48.5% | 31.8% | 7.26% (active) | 38.3% | -0.316% (active) | 26.2% | 22.8% | 0.292% (active) |
| COc1ccc(-c2nn(-c3cccc(Cl)c3)cc2-c2cc(-c3ccc(Br)cc3)nc(N)n2)cc1 | 87.3% | 86% | 80.4% | 88% | 93.9% | 91% | 68.3% | 81.2% | 88.1% | 102% |
| COc1ccc(OC)c(Nc2nnc(-c3ccc(O)c(OC)c3)o2)c1 | 70.7% | 77.1% | 86.9% | 77.6% | 82.8% | 85.1% | 61.1% | 75.5% | 36.7% | 117% |
| COc1ccc(Nc2nnc(-c3ccc(OC)c(OC)c3)o2)cc1 | 74.1% | 85.3% | 87.4% | 84.9% | 100% | 66.4% | 62.8% | 83.9% | 91.9% | 99.5% |
| CCc1ccccc1-n1c(-c2ccc(OC)cc2)cc(-c2ccc(OC)cc2)c(C#N)c1=O | 73.8% | 95.9% | 82.2% | 67.5% | 85.5% | 5.54% (active) | 73.8% | 100% | 33.7% | 132% |
| O=C(NCCNc1nccc(Nc2ccc(S(=O)(=O)Nc3ccccn3)cc2)n1)c1cccc([N+](=O)[O-])c1 | 97.4% | 98.7% | 106% | 99.2% | 104% | 102% | 82% | 94.8% | 98% | 110% |
| CCOC(=O)c1c(NC(=O)c2ccc(Cl)cc2)sc2c(CN(C)C)c(O)ccc12 | 88% | 96.1% | 61.3% | 84.6% | 71.3% | 1.75% (active) | 76.5% | 69.6% | 69.8% | 5.48% (active) |
| COC(=O)CC[C@H](C)[C@H]1CC[C@H]2[C@@H]3CC[C@@H]4CC5(CC[C@]4(C)[C@H]3CC(=O)[C@]12C)Nc1ccccc1NC5=NC(C)(C)C (stereo not given in full) | 72.8% | 65.4% | 95.6% | 84.3% | 85.5% | -2.12% (active) | 75.8% | 82.3% | 81.1% | 66.4% |
| CC(=O)/C(=C\c1c(-c2ccccc2)[nH]c2ccccc12)S(C)(=O)=O | 33.7% | 69.1% | 58.2% | 50.5% | 4.15% (active) | 42% | 29.6% | 42.8% | 22.8% | 21.2% |
| [O-]/[N+](=C\c1ccc(-n2cc(Cc3ccccc3Cc3cn(-c4ccc(/C=[N+](/[O-])c5ccccc5)cc4)nn3)nn2)cc1)c1ccccc1 | 94.7% | 101% | 93.3% | 100% | 108% | 112% | 97% | 105% | 97.5% | 107% |
